Results on nine compounds are retold here after PubChem BioAssay (Tox21).

Each structure is given as a SMILES string. Unmarked numbers belong to inactive results. Inconclusive results are not listed. The source made the active and inactive calls. Unless noted, calls come from the whole dose curve; as a rule, active = well fitted curve in the direction sought with a large enough effect in the repeat runs; inconclusive = weak or mixed curves; inactive = no such curve, though single readings can be large; an effect the other way counts as inactive or inconclusive.

Test [1] is described as follows: qHTS assay to identify small molecule agonists of the constitutive androstane receptor (CAR) signaling pathway - cell viability counter screen (AID 1224836). Note: nearly all actives have a fitted effect of over 45% in size. Note: potency is the fitted concentration of half-maximal effect. The procedure, abridged: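 HepG2 cells stably carrying hCAR and a CYP2B6-2.2kb reporter; 15-concentration compounds plus PK11195 (final 0.75 uM), 23 hr at 37 C/5% CO2. Viability read by CellTiter-Fluor fluorescence.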
In general terms: qHTS replaces the single test concentration by a dilution series.

The nature of test [2]: qHTS assay to identify small molecule antagonists of the constitutive androstane receptor (CAR) signaling pathway - cell viability counter screen (AID 1224837). Note: nearly all actives have a fitted effect of over 45% in size. Note: potency is the fitted concentration of half-maximal effect. A digest of the protocol:
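In quantitative HTS format, compounds at 15 concentrations were applied to HepG2 cells double-transfected with hCAR and CYP2B6-2.2kb under 50 nM CITCO stimulation; live-cell protease activity was read after 23 hr via CellTiter-Fluor.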

Test [3] deals with Nuclear receptor subfamily 1 group I member 3 (Homo sapiens) (UniProt Q14994). The experiment in a line: qHTS assay to identify small molecule antagonists of the constitutive androstane receptor (CAR) signaling pathway (AID 1224838). Note: nearly all actives have a fitted effect of over 40% in size. Note: potency is the fitted concentration of half-maximal effect. The procedure, abridged: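 CITCO-stimulated (50 nM final) HepG2 cells stably transfected with hCAR and CYP2B6-2.2kb luciferase were exposed to compounds at 15 concentrations for 24 h at 37 C/5% CO2. A luciferase reagent was added and luminescence recorded after 30 min.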
Chain of Nuclear receptor subfamily 1 group I member 3 (Homo sapiens) (Q14994 whole entry, looked up): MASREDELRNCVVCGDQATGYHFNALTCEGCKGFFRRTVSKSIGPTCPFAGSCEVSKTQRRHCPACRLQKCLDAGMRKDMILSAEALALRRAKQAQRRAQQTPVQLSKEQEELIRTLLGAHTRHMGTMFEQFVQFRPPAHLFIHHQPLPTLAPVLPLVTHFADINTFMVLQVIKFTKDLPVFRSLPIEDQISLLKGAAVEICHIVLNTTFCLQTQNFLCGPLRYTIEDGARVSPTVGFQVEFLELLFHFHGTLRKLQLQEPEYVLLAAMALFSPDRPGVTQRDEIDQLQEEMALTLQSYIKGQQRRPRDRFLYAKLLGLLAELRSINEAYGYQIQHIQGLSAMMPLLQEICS

Test [4] in a line: qHTS assay to identify small molecule antagonists of the estrogen related receptor signaling pathway with the pleiotropic PPARgamma coactivator (PGC) from Tox21 10K library - cell viability counter screen (AID 1224840; active = well fitted cell-killing curve with a large enough effect in the repeat runs, not every such curve was filed as active; note: % is set by controls: 0 for no effect and ±100 for the full control effect; nearly all actives have a fitted effect of over 40% in size). A digest of the protocol: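 Viability counter screen, PGC/ERR cells: 17.5 h compound exposure at 37 C, CellTiter-Fluor fluorescence endpoint.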
For test [5], the target named is Thyrotropin receptor (Homo sapiens) (UniProt P16473). The experiment in a line: qHTS assay to identify small molecule agonists of the thyroid stimulating hormone receptor (TSHR) signaling pathway (AID 1224843; calls by dose curve; note: % is set by controls: 0 for no effect and ±100 for the full control effect; nearly all actives have a fitted effect of over 45% in size). A digest of the protocol: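 Agonist-mode screen: TSHR HEK293 cells received test chemicals for half an hour at room temperature, then HTRF cAMP detection reagents for one hour prior to fluorescence measurement. Each chemical ran as a 15-concentration series, triplicated.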
Chain of Thyrotropin receptor (Homo sapiens) (P16473 whole entry, looked up): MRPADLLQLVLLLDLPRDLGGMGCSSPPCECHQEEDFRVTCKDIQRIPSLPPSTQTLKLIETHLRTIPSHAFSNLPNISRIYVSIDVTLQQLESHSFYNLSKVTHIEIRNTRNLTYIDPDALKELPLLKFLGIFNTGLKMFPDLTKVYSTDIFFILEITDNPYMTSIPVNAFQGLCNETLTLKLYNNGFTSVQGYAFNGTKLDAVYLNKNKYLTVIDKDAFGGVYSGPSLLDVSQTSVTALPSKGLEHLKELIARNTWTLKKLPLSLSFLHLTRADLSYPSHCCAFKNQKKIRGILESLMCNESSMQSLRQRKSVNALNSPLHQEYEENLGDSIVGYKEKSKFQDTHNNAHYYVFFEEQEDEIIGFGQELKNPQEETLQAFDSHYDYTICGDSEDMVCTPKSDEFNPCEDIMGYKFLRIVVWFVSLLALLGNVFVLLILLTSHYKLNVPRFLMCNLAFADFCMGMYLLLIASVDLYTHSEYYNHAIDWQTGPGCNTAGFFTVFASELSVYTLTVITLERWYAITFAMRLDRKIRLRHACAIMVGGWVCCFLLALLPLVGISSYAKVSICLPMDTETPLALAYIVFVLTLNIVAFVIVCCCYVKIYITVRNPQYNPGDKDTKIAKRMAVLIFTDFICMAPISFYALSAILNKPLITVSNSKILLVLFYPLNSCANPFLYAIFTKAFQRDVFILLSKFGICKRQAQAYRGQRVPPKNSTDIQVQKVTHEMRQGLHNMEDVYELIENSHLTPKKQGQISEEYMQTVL

Test [6] can be described thus: qHTS assay to identify small molecule agonists of the hypoxia (HIF-1) signaling pathway - cell viability counter screen (AID 1224844; calls by dose curve; note: % is set by controls: 0 for no effect and ±100 for the full control effect; nearly all actives have a fitted effect of over 50% in size). The procedure, abridged: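 Same wells as the HIF-1 reporter screen; ME-180 cells carrying HRE-bla, 17 hr treatment at 37C; CellTiter-Glo luminescence read after 30 min at room temperature.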
Test [7] is described as follows: qHTS assay to identify small molecule agonists of H2AX (AID 1224845; active = well fitted activation curve with a large enough effect in the signal ratio in the repeat runs, not every such curve was filed as active; the % refers to the signal ratio; note: % is set by controls: 0 for no effect and ±100 for the full control effect). The procedure, abridged: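 Wild-type CHO-K1 cells, plated overnight, exposed 3hr at 37C to 15 concentrations (0.76% DMSO final). Lysed, then HTRF anti-pH2AX (S139) cryptate and anti-H2AX-d2 antibodies, 24 hr room temperature; 665/620 nm emission read.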
Test [8] can be described thus: qHTS assay to identify small molecule agonists of the hypoxia (HIF-1) signaling pathway (AID 1224846; active = well fitted activation curve with a large enough effect in the signal ratio in the repeat runs, not every such curve was filed as active; the % refers to the signal ratio; note: % is set by controls: 0 for no effect and ±100 for the full control effect). A digest of the protocol:
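In ME-180 cells bearing an HRE-bla construct, 17 h treatment with DMSO-dissolved compounds at 37C was followed by CCF4-AM loading to quantify reporter induction.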

Test [9] can be described thus: qHTS assay to identify small molecule agonists of H2AX - cell viability counter screen (AID 1224847; calls by dose curve; note: nearly all actives have a fitted effect of over 30% in size; note: potency is the fitted concentration of half-maximal effect). A digest of the protocol: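 CHO-K1 cells plated overnight at 37C, then exposed 3 h at 37C to compounds at 15 concentrations (0.76% DMSO final). Viability by CellTiter-Glo luminescence after 30 min at room temperature.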
A short description of test [10]: qHTS RealTime-Glo MT Cell Viability Assay in HEK293 cells - 32 hour (AID 1224868). Note: nearly all actives have a fitted effect of over 50% in size. Note: potency is the fitted concentration of half-maximal effect. A digest of the protocol: (§1)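 Nonlytic real-time viability readout: viable cells convert prosubstrate to NanoLuc substrate, giving luminescence proportional to live cell number. HEK293, 600 cells/well, compound added after 5 h, continuous culture at 37 C.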
Test [11] in a line: A CellTox Green Cytotoxicity Assay to monitor cytotoxicity in HEK293 cells - 0 hour (AID 1224869). For Cytotoxicity: % is set by controls: 0 for no effect and ±100 for the full control effect. Note: nearly all actives have a fitted effect of over 50% in size. Note: potency is the fitted concentration of half-maximal effect. A digest of the protocol: (§2)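 Homogeneous no-lysis format: HEK293 cell suspension mixed with CellTox Green reagent, seeded, incubated 5 h at 37 C/5% CO2, then dosed by pintool with compound in DMSO.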
A short description of test [12]: qHTS RealTime-Glo MT Cell Viability Assay in HepG2 cells - 40 hour (AID 1224870). Note: % is set by controls: 0 for no effect and ±100 for the full control effect; nearly all actives have a fitted effect of over 50% in size. The procedure, abridged: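 HepG2 cells (600/well) mixed with RealTime-Glo MT reagent, settled 5 h at 37 C/5% CO2 before compound addition. Nonlytic NanoLuc luminescence from viable-cell prosubstrate reduction read repeatedly during 40 h treatment at 37 C.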
Test [13] in a line: A CellTox Green Cytotoxicity Assay to monitor cytotoxicity in HEK293 cells - 40 hour (AID 1224871). Note: nearly all actives have a fitted effect of over 45% in size. Note: potency is the fitted concentration of half-maximal effect. The procedure, abridged: as §2
Test [14] in a line: qHTS RealTime-Glo MT Cell Viability Assay in HEK293 cells - 16 hour (AID 1224872). Note: nearly all actives have a fitted effect of over 50% in size. Note: potency is the fitted concentration of half-maximal effect. The procedure, abridged:
as §1

The nature of test [15]: qHTS RealTime-Glo MT Cell Viability Assay in HepG2 cells - 24 hour (AID 1224867). A digest of the protocol: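 Luminescence read-out: viable HepG2 cells reduce a prosubstrate to a NanoLuc substrate, giving a signal proportional to live cell number. Reads taken at 0, 8, 16, 24, 32 and 40 h of compound exposure at 37 C.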
Test [16] in a line: qHTS assay to identify small molecule agonists of the estrogen related receptor signaling pathway with the pleiotropic PPARgamma coactivator (PGC) from Tox21 10K library (AID 1224842). Note: % is set by controls: 0 for no effect and ±100 for the full control effect; nearly all actives have a fitted effect of over 15% in size. A digest of the protocol: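 PGC/ERR reporter cell line, 2,000 cells per well, incubated 6 h at 37 C before 23 nL compound in DMSO was added. After 18 h at 37 C, One-Glo luminescence read following 30 min at room temperature.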

The nature of test [17]: qHTS assay to identify small molecule agonists of the estrogen related receptor (ERR) signaling pathway from Tox21 library (AID 1224849; calls by dose curve; note: % is set by controls: 0 for no effect and ±100 for the full control effect; nearly all actives have a fitted effect of over 15% in size). As to conditions: ERR reporter cell line, ONE-Glo luciferase, 18 h; at 92.4 µM (top of the series) unless noted. A digest of the protocol: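 Reporter cells (ERR, NTP source) treated with Tox21 10K compounds 18 h, 37 C. Readout: ONE-Glo luminescence, 30 min RT.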

Test [18] is described as follows: qHTS assay to identify small molecule antagonists of the estrogen related receptor signaling pathway with the pleiotropic PPARgamma coactivator (PGC) from Tox21 10K library (AID 1224841; call rule not given here). The procedure, abridged:
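In the PGC/ERR line, DMSO solutions of test chemicals are pin-delivered to 2,000 cells/well six hours after dispensing. Following eighteen hours' incubation, One-Glo reagent is added and luminescence recorded.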

Test [19] is described as follows: qHTS assay to identify small molecule antagonists of the estrogen related receptor (ERR) signaling pathway from Tox21 library (AID 1224848). A digest of the protocol:
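Quantitative high-throughput format: ERR reporter cells (2,000/well) pre-incubated 6 h, treated 18 h at 37 C with compounds in DMSO alongside positive and negative controls, then read by ONE-Glo luminescence.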

For `C=C(C)C(=O)OCCC[Si](Cl)(Cl)Cl`, the Potency result in test [1], in test [2], in [3], in test [4], in test [5] and in test [6] was “inactive” in each case. The Potency result in test [7], in [9], in [10], in test [11], in [12] and in test [13] was “inactive” each time. Also, in test [14], the Potency result is “inactive”. Besides, the result in test [8] was inactive.

On to `Oc1ccc(-c2ccccc2)c(Cl)c1`, for which the Potency result in test [1], in test [2], in test [3], in test [4], in test [5] and in test [11] was “inactive” in each case. For the same compound, in test [12], the Potency entry is “inactive”. Besides, the Potency in test [9] was 89.8 µM (active); in test [10] it was 24.5 µM (active); in test [14], 24.5 µM (active).

For the compound `CC(=O)c1ccccc1N`, the Potency entry in [1], in [2], in test [3], in [4], in [5] and in test [6] was “inactive” each time. Besides, the Potency result in test [9], in [11], in test [12] and in test [13] was “inactive” in each case. In [8], the result was inactive.

Take `Cc1cccc(Br)c1`: the Potency entry in [1], in [2], in test [3], in test [4], in test [5] and in test [9] was “inactive” throughout. The Potency entry in test [15], in test [10], in [12], in test [13] and in [14] was “inactive” throughout.

For the compound `C=CC(C)(CCC=C(C)C)OC(=O)/C=C/c1ccccc1` (configuration not stated), the Potency result in test [1], in test [2], in test [3], in test [4], in [5] and in test [6] was “inactive” throughout. Moreover, the Potency result in test [9], in test [15], in test [10] and in test [14] was “inactive” in each case. Also, the result in test [8] was inactive. Also, the Potency in [11] and in test [13] was 38.9 µM (active) each time.

As for `O=C(O)CC(=O)O`, the Potency result in test [1], in test [2], in [3], in test [4], in test [5] and in test [6] was “inactive” each time. Moreover, the Potency entry in test [7], in test [9], in [15], in [12] and in test [14] was “inactive” throughout. For the same compound, the outcome in [8] was inactive.

For the compound `CCCCCCCC/C=C\CCCCCCCC(=O)NCc1ccc(O)c(OC)c1`, the Potency entry in test [1], in test [2], in test [3], in [4], in test [16] and in test [6] was “inactive” in each case. The Potency entry in [7], in [9], in [15], in test [11], in test [12] and in test [13] was “inactive” throughout. The activity change, positive = activation in test [17] was -18.5% [at 42.5 µM]. The results for the Potency in test [10] and in [14] were 2.68 µM (active) and 1.69 µM (active), respectively.

For the compound `O=C[C@H](O)[C@H](O)[C@H](O)CO`, the Potency entry in [1], in test [2], in test [3], in test [4], in test [5] and in [6] was “inactive” throughout. The Potency entry in test [7], in test [9], in test [15], in test [11], in test [12] and in [13] was “inactive” throughout. Also, the Potency result in test [14] is “inactive”. Besides, the compound was called inactive in test [8].

For `O=C1NCCN1CCN1CCC(c2cn(-c3ccc(F)cc3)c3ccc(Cl)cc23)CC1`, the Potency in test [1] is 11.9 µM (active); in test [2], 11.9 µM (active); in test [3] it was 11.9 µM (active); in test [9], 49.2 µM (active); in test [19], 13.3 µM (active); in test [10], 21.3 µM (active). Further, the Potency in test [13] and in test [14] was 23.9 µM (active) each time. The Potency entry in test [18] and in test [11] was “inactive” in each case. The compound was called inactive in [8]. Besides, the activity change, positive = activation in [17] was -56.2% [at 42.5 µM].
